# Screens deposited in PubChem by National Center for Advancing Translational Sciences (NCATS).
# Most compounds without a hit are left out; they make up all but 18% or so of the library.
# RORgamma inh = inhibitors of mouse ROR gamma transcriptional activity | P51450 | Drosophila S2 Gal4-RORgamma UAS-luciferase reporter, 20 h | Potency, µM (titrated, usually from 53.6 µM), without a hit: at the top dose activity change, negative = inhibition, usual class: inhibitors | 5.4% of 310,000 active; also: potency is read from the fitted curve at half-maximal effect; nearly all actives have a fitted effect of over 60% in size
# Target sequence (P51450 whole entry, looked up, the tested form may be a part): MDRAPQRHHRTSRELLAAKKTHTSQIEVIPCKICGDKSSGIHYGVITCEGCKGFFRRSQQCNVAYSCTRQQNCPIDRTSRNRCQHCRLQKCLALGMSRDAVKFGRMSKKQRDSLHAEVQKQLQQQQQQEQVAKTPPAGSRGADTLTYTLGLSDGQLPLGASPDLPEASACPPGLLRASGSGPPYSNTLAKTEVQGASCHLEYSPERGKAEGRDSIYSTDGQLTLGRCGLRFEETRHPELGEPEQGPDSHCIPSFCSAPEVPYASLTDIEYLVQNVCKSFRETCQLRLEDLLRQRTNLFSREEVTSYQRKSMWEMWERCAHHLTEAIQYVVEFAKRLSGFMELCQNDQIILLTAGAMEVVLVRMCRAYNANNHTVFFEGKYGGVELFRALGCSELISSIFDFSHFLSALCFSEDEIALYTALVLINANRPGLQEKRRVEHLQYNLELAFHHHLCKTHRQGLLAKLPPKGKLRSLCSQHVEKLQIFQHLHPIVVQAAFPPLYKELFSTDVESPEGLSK
#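 Drosophila S2 cells stably expressing Gal4-DBD/mouse RORγ fusion under metallothionein promoter plus UAS-luciferase; compound 1 h, then 700 uM CuSO4 induction for 20 h at ambient temperature; inhibition read as reduced luminescence.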
# DT40 TDP1 CPT = DT40-hTDP1 cell growth loss with CPT | Potency, µM (doses to about 46.2 µM), for inactives: top-dose activity change, negative = growth inhibition, usual class: inhibitors | 12% of 420,000 active | chicken DT40 Tdp1-/-;hTDP1 cells + 20 nM CPT, ATP luminescence, 48 h; also: potency is read from the fitted curve at half-maximal effect; nearly all actives have a fitted effect of over 55% in size
#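 Cell growth measured by CellTiter-Glo luminescence after a minimum 48 h, 37 C compound exposure with 20 nM CPT in Tdp1-knockout DT40 cells stably expressing hTDP1, seeded 400/well; qHTS titration format.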
# TDP1 cell noCPT = qHTS for Inhibitors of human tyrosyl-DNA phosphodiesterase 1 (TDP1): qHTS in cells in absence of CPT; AID 686978, 2013; 15% of 420,000 active; DT40 Tdp1-/- hTDP1 cells, no CPT, ATP luminescence, 48 h; Potency, µM (highest dose often 46.2 µM), inactives show at the top dose activity change, negative = growth inhibition, usual class: inhibitors; also: potency is read from the fitted curve at half-maximal effect; nearly all actives have a fitted effect of over 55% in size
#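 Seeded 400 DT40-hTDP1 cells/well (vehicle DMSO, no 20 nM CPT); pinned compounds; ≥48 hr at 37 °C; CellTiter-Glo luminescence as viability measure.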
# Gal4-VP16 FLuc = Gal4-VP16 reporter inhibition counter-screen; Drosophila S2 Gal4-VP16 UAS-luciferase, luminescence, 20 h; Potency, µM (top dose mostly 53.6 µM), for inactives: top-dose activity, negative = inhibition, most hits filed as inhibitors; 3.5% of 310,000 active;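 also: Gal4-VP16 expression switched on by copper sulfate through the metallothionein promoter; potency is read from the fitted curve at half-maximal effect; nearly all actives have a fitted effect of over 50% in size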
# IL-1B inflam inh = blocks inflammasome-driven IL-1 beta release | THP-1 LPS/ATP IL-1B secretion, AlphaLISA, 16 h; active compounds read low | 4.7% of 360,000 active | AID 743279 | activity change, % at 57.5 µM; in the data active = activity change below about -50%; inconclusive = mostly about -30% to -49%
#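 THP-1 cells pretreated 1 hr with compounds (up to 57.5 uM final), then stimulated with LPS (250 ng/mL final) plus ATP (1.25 mM final); secreted IL-1B measured by AlphaLISA after 16 hr, decreased signal indicating inhibition.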
# LDHA block = blocks human lactate dehydrogenase A; P00338; purified LDHA, NADH/diaphorase-resazurin fluorescence; active compounds read low; activity change, % (values are at about 110 or 230 µM); 0.15% of 480,000 active; AID 1347041; in the data active = activity change below about -30%; inconclusive = mostly about -25% to -30%;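 also: plate controls were DMSO wells for no effect and wells without enzyme for full effect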
#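 Remaining NADH was detected by diaphorase (0.133 mg/mL) converting 37 µM resazurin to fluorescent resorufin, read at 0 and 20 minutes. The preceding 5-minute room-temperature reaction used 2 nM LDHA, 0.2 mM sodium pyruvate and 0.06 mM NADH at pH 7.4.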
# Starred values were filed as active, the others as inactive; u = inconclusive; x = not tested or not shown; ! = a repeat was not active; [ ] = another dose, or the depositor's remark. Unless noted, calls follow the shape of the dose curve; as a rule, active = well fitted curve in the direction sought with a large enough effect; inconclusive = small, poorly fitted or top-dose-only effect, or another doubt; inactive = no such curve, though single readings can be large; an effect the other way counts as inactive or inconclusive. Unless noted, % is scaled to controls: 0 for no effect and ±100 for the full control effect.
SMILES,RORgamma inh,DT40 TDP1 CPT,TDP1 cell noCPT,Gal4-VP16 FLuc,IL-1B inflam inh,LDHA block
CCOC(=O)c1nc(-c2ccc(Br)o2)no1,x,x,x,x,x,-18
COCCCN1CN(Cc2ccccc2)CNC1=S,11µM*,u,-7%,u,20,-1
Cc1ccc(NC(=O)c2ccc(Cl)c(S(=O)(=O)N3CCc4ccccc43)c2)nc1,x,u,26µM*,x,-16,-4
COc1ccc(OC)c(C2CCCN2CC(=O)N(C)c2ccccc2)c1 (stereo unspecified),x,x,x,x,x,-4
Cc1ccc[n+](CC(=O)c2ccc(NC(=O)c3ccccc3)cc2)c1,15%,-82%,-78%,-1%,-10,14
O=c1c(=Nc2ccccc2O)c(=O)c2ccccc12,-15%,7.3µM*,12µM*,u,-16,4
CCN1CCN(c2oc(-c3ccccc3F)nc2C#N)CC1,x,x,x,x,x,-31*
CCC(=O)N(C)C(c1ccc(C)cc1)c1c[nH]c2ccccc12 (stereo unspecified),x,x,x,x,x,9
O=C(Cc1c[nH]c2ccccc12)Nc1cccc(F)c1,x,x,x,x,x,6
COc1cc(-c2cc(=O)c3ccccc3o2)ccc1O,-21%,u,u,-9%,-14,-4
O=C1/C(=C\c2ccccc2)CN(C(=O)CCN2CCCCC2)C/C1=C/c1ccccc1,x,1.3µM*,1.5µM*,x,-67*,3
CNc1oc(C2CCCC2)nc1C#N,x,x,x,x,x,-2
CC1(C)CC(=O)CC(=O)/C1=N\Nc1c(Cl)cc(Cl)cc1Cl,u,u,18µM*,u,43,-2
CSc1ccccc1C(=O)Nc1c(C)cccc1C(C)C,x,x,x,x,x,2
COc1ccccc1N1CCN(c2ncnc3onc(C)c23)CC1,x,u,15µM*,x,x,-12
COc1ccc(-c2nn(-c3ccccc3)cc2CO)cc1OC,-15%,u,-27%,2%,-11,-4
COC(=O)[C@H](C)NC(=O)c1cc2c(cn1)[nH]c1ccccc12,4%,18µM*,18µM*,14%,-85*,-8
CCOC(=O)[C@]12CCCC=C1N(Cc1cccc3ccccc13)C(=O)[C@H](CC(=O)NCc1ccccc1)C2,x,u,23µM*,x,-27,-1
CC(=O)N1CCc2cc([N+](=O)[O-])ccc21,x,-15%,-3%,x,9,1
CC(=O)c1cccc(NC(=O)CN(CCc2ccccc2)S(=O)(=O)c2ccccc2)c1,x,x,x,x,x,4
O=C(/C=C/c1ccco1)N(Cc1cccs1)C1CC1,x,x,x,x,x,3
CCc1nc(SCC(=O)N2CCN(c3ccccc3)CC2)c2c(=O)n(C)c(=O)n(C)c2n1,2%,x,x,-3%,x,x
O=C(Nc1cccc2cccnc12)c1cccc(S(=O)(=O)N2CCN(Cc3ccccc3)CC2)c1,x,x,x,x,x,3
COc1ccc(-c2nc3ccc(Br)cn3c2Cc2cccc(F)c2)cc1OC,x,u,u,x,-14,-6
CCN(C(=O)COc1cc(=O)n(CC)c2ccccc12)c1cccc(Cl)c1,13%,15µM*,u,-1%,-13,-6
SMILES,RORgamma inh,DT40 TDP1 CPT,TDP1 cell noCPT,Gal4-VP16 FLuc,IL-1B inflam inh,LDHA block
CCCn1c(=O)c(C(=O)NCCc2ccc(OC)cc2)c(O)c2ccccc21,u,u,u,13µM*,16,-1
Cc1cc(C(=O)Nc2c(C)nn(Cc3ccc(F)cc3)c2C)on1,-2%,8%,-13%,-2%,-1,-8
CCOC(=O)[C@@H]1[C@H]2COc3ccc(Br)cc3[C@H]2N2C(=O)N(c3ccc(Cl)cc3)C(=O)[C@]12C,x,u,9.2µM*,x,-3,6
CC(C)CC(=O)NC(=S)Nc1ccccc1N1CCCC1,4µM*,u,u,11µM*,36,-1
CC(=O)c1ccc(Nc2cc(C)nc3c(C)cccc23)cc1,u,1.3µM*,1.3µM*,u,-7,1
COc1ccc(-c2nc3cc(NC(=O)CCc4ccccc4)ccc3o2)cc1,x,x,x,x,x,7
Cc1cc2c(cc1C)C(c1cc3c(cc1Br)OCO3)CC(=O)N2 (stereo unspecified),x,x,x,x,x,5
O=C1Nc2cc(C(=O)N3CCOCC3)ccc2S/C1=C/c1ccccc1F,x,16µM*,u,x,-20,-3
O=C(CCc1nc2ccccc2n1-c1ccccc1)NCCO,18%,25%,-20%,1%,18,-1
CN(C)C(=O)c1ccc(NC(=O)CC2SC(N3CCCC3)=NC2=O)cc1 (stereo unspecified),x,3%,8%,x,5,-5
CCCCn1cc(S(=O)(=O)c2ccccc2)c(=O)c2cc(F)c(N3CCN(CCC)CC3)cc21,x,u,21µM*,x,x,0
CNC(=O)c1ccccc1NC(=O)c1cccc(S(=O)(=O)N2CCC(C)CC2)c1,16%,21µM*,16µM*,-3%,-4,-9
COC(=O)c1sc(-c2ccccc2)cc1NC(C)=O,23%,14%,0%,5%,2,-5
Cc1ccc(CC(=O)O/N=C(\N)Cc2ccc([N+](=O)[O-])cc2)cc1,0%,7%,-27%,u,-10,-4
COc1ccc(NS(=O)(=O)c2ccc3c(c2)n(C)c(=O)c(=O)n3C)cc1Cl,x,-12%,u,x,x,5
OC(CNCc1cccc(Cl)c1)c1ccccc1 (stereo unspecified),3%,-21%,u,6%,0,-13
CCC(C)(C)C1CCc2[nH]nc(C(=O)NC3CCCC3)c2C1 (stereo unspecified),x,16µM*,u,x,u,2
CCN(CC)S(=O)(=O)c1ccc(N2CCOCC2)c(NC(=O)COc2ccccc2C)c1,x,21µM*,18µM*,x,-56*,3
O=C(CCCl)Nc1nc2c(s1)CCc1ccccc1-2,-36%,13µM*,5.8µM*,-11%,-98*,15
CN1C(=O)c2ccccc2C(C(=O)O)C1c1cccc(F)c1 (stereo unspecified),-7%,u,26µM*,-4%,28,-10
Cc1cc(C)c2nc(-c3cccc(Cl)c3)c(C)c(C(=O)N3CCOCC3)c2c1,4%,u,u,-7%,-82*,1
